In the supplement of paper PMC4466140:

B1: unnamed (peptide)
chain: GSKSGPPPRPKKPST

target: AgAbp1; experiment: SPOT peptide array binding signal intensity (averaged, normalized) (arbitrary units (background-subtracted, floor 0; scale differs between SH3 domains)); higher = stronger binding of the SH3 domain to the peptide
Method in brief: (§1)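 Cellulose membranes carried synthetic 15-mer peptides with cysteines swapped for serines. These were incubated overnight at 4°C with 10 μg/ml of GST-fused SH3 domains from four yeast species in TBS-based blocking buffer. Binding signal, detected with anti-GST antibody and quantified in Genespotter, is the normalized, background-subtracted spot intensity averaged over replicates, in arbitrary units specific to each domain.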

Binder	SPOT peptide array binding signal intensity
B1	94

target: AgBbc1; experiment: as above
Method in brief: as §1

Binder	SPOT peptide array binding signal intensity
B1	780

target: AgBem1-D1; experiment: as above
Method in brief: as §1

Binder	SPOT peptide array binding signal intensity
B1	66.5

target: AgBzz1-D1; experiment: as above
Method in brief: as §1

Binder	SPOT peptide array binding signal intensity
B1	524

target: AgBzz1-D2; experiment: as above
Method in brief: as §1

Binder	SPOT peptide array binding signal intensity
B1	102

target: AgCyk3; experiment: as above
Method in brief: as §1

Binder	SPOT peptide array binding signal intensity
B1	≤ 0

target: AgFus1; experiment: as above
Method in brief: as §1

Binder	SPOT peptide array binding signal intensity
B1	23

target: AgHof1; experiment: as above
Method in brief: as §1

Binder	SPOT peptide array binding signal intensity
B1	39.2

target: AgHse1; experiment: as above
Method in brief: as §1

Binder	SPOT peptide array binding signal intensity
B1	≤ 0

target: AgLsb1; experiment: as above
Method in brief: as §1

Binder	SPOT peptide array binding signal intensity
B1	≤ 0

target: AgLsb4; experiment: as above
Method in brief: as §1

Binder	SPOT peptide array binding signal intensity
B1	≤ 0

target: AgMyo5; experiment: as above
Method in brief: as §1

Binder	SPOT peptide array binding signal intensity
B1	0.25

target: AgNbp2; experiment: as above
Method in brief: as §1

Binder	SPOT peptide array binding signal intensity
B1	37

target: AgRvs167; experiment: as above
Method in brief: as §1

Binder	SPOT peptide array binding signal intensity
B1	≤ 0

target: AgSho1; experiment: as above
Method in brief: as §1

Binder	SPOT peptide array binding signal intensity
B1	20

target: AgSla1-D1-D2; experiment: as above
Method in brief: as §1

Binder	SPOT peptide array binding signal intensity
B1	9

target: AgSla1-D3; experiment: as above
Method in brief: as §1

Binder	SPOT peptide array binding signal intensity
B1	7.5

target: CaAbp1-D1; experiment: as above
Method in brief: as §1

Binder	SPOT peptide array binding signal intensity
B1	328

target: CaAbp1-D2; experiment: as above
Method in brief: as §1

Binder	SPOT peptide array binding signal intensity
B1	189

target: CaBbc1; experiment: as above
Method in brief: as §1

Binder	SPOT peptide array binding signal intensity
B1	825

target: CaBem1-D1; experiment: as above
Method in brief: as §1

Binder	SPOT peptide array binding signal intensity
B1	13

target: CaBzz1-D1; experiment: as above
Method in brief: as §1

Binder	SPOT peptide array binding signal intensity
B1	1530

target: CaBzz1-D2; experiment: as above
Method in brief: as §1

Binder	SPOT peptide array binding signal intensity
B1	388

target: CaCyk3; experiment: as above
Method in brief: as §1

Binder	SPOT peptide array binding signal intensity
B1	36.5

target: CaFus1; experiment: as above
Method in brief: as §1

Binder	SPOT peptide array binding signal intensity
B1	42

target: CaHof1; experiment: as above
Method in brief: as §1

Binder	SPOT peptide array binding signal intensity
B1	1.5

target: CaHse1; experiment: as above
Method in brief: as §1

Binder	SPOT peptide array binding signal intensity
B1	0.5

target: CaLsb1; experiment: as above
Method in brief: as §1

Binder	SPOT peptide array binding signal intensity
B1	0.5

target: CaLsb4; experiment: as above
Method in brief: as §1

Binder	SPOT peptide array binding signal intensity
B1	≤ 0

target: CaMyo5; experiment: as above
Method in brief: as §1

Binder	SPOT peptide array binding signal intensity
B1	0.5

target: CaNbp2; experiment: as above
Method in brief: as §1

Binder	SPOT peptide array binding signal intensity
B1	27

target: CaRvs167; experiment: as above
Method in brief: as §1

Binder	SPOT peptide array binding signal intensity
B1	≤ 0

target: CaRvs167-3; experiment: as above
Method in brief: as §1

Binder	SPOT peptide array binding signal intensity
B1	3.5

target: CaSho1; experiment: as above
Method in brief: as §1

Binder	SPOT peptide array binding signal intensity
B1	29.5

target: CaSla1-D1-D2; experiment: as above
Method in brief: as §1

Binder	SPOT peptide array binding signal intensity
B1	130

target: CaSla1-D3; experiment: as above
Method in brief: as §1

Binder	SPOT peptide array binding signal intensity
B1	230

target: ScAbp1; experiment: as above
Method in brief: as §1

Binder	SPOT peptide array binding signal intensity
B1	234

target: ScBbc1; experiment: as above
Method in brief: as §1

Binder	SPOT peptide array binding signal intensity
B1	97.8

target: ScBem1-D1; experiment: as above
Method in brief: as §1

Binder	SPOT peptide array binding signal intensity
B1	15

target: ScBzz1-D1; experiment: as above
Method in brief: as §1

Binder	SPOT peptide array binding signal intensity
B1	48.5

target: ScBzz1-D2; experiment: as above
Method in brief: as §1

Binder	SPOT peptide array binding signal intensity
B1	72

target: ScCyk3; experiment: as above
Method in brief: as §1

Binder	SPOT peptide array binding signal intensity
B1	1

target: ScFus1; experiment: as above
Method in brief: as §1

Binder	SPOT peptide array binding signal intensity
B1	6.5

target: ScHof1; experiment: as above
Method in brief: as §1

Binder	SPOT peptide array binding signal intensity
B1	1.75

target: ScHse1; experiment: as above
Method in brief: as §1

Binder	SPOT peptide array binding signal intensity
B1	13

target: ScLsb1; experiment: as above
Method in brief: as §1

Binder	SPOT peptide array binding signal intensity
B1	2.5

target: ScLsb2; experiment: as above
Method in brief: as §1

Binder	SPOT peptide array binding signal intensity
B1	0.5

target: ScLsb3; experiment: as above
Method in brief: as §1

Binder	SPOT peptide array binding signal intensity
B1	1400

target: ScLsb4; experiment: as above
Method in brief: as §1

Binder	SPOT peptide array binding signal intensity
B1	5

target: ScMyo3; experiment: as above
Method in brief: as §1

Binder	SPOT peptide array binding signal intensity
B1	5.25

target: ScMyo5; experiment: as above
Method in brief: as §1

Binder	SPOT peptide array binding signal intensity
B1	≤ 0

target: ScNbp2; experiment: as above
Method in brief: as §1

Binder	SPOT peptide array binding signal intensity
B1	51

target: ScPex13; experiment: as above
Method in brief: as §1

Binder	SPOT peptide array binding signal intensity
B1	133

target: ScRvs167; experiment: as above
Method in brief: as §1

Binder	SPOT peptide array binding signal intensity
B1	3.33

target: ScSho1; experiment: as above
Method in brief: as §1

Binder	SPOT peptide array binding signal intensity
B1	41

target: ScSla1-D1-D2; experiment: as above
Method in brief: as §1

Binder	SPOT peptide array binding signal intensity
B1	57.5

target: ScSla1-D3; experiment: as above
Method in brief: as §1

Binder	SPOT peptide array binding signal intensity
B1	28

target: SpAbp1-D1; experiment: as above
Method in brief: as §1

Binder	SPOT peptide array binding signal intensity
B1	85

target: SpBbc1; experiment: as above
Method in brief: as §1

Binder	SPOT peptide array binding signal intensity
B1	5.5

target: SpBzz1-D1; experiment: as above
Method in brief: as §1

Binder	SPOT peptide array binding signal intensity
B1	320

target: SpBzz1-D2; experiment: as above
Method in brief: as §1

Binder	SPOT peptide array binding signal intensity
B1	2

target: SpCyk3; experiment: as above
Method in brief: as §1

Binder	SPOT peptide array binding signal intensity
B1	≤ 0

target: SpHof1; experiment: as above
Method in brief: as §1

Binder	SPOT peptide array binding signal intensity
B1	1.5

target: SpHof1-2; experiment: as above
Method in brief: as §1

Binder	SPOT peptide array binding signal intensity
B1	10.5

target: SpHof1-3; experiment: as above
Method in brief: as §1

Binder	SPOT peptide array binding signal intensity
B1	25

target: SpHse1; experiment: as above
Method in brief: as §1

Binder	SPOT peptide array binding signal intensity
B1	16.2

target: SpLsb1; experiment: as above
Method in brief: as §1

Binder	SPOT peptide array binding signal intensity
B1	12.5

target: SpLsb4; experiment: as above
Method in brief: as §1

Binder	SPOT peptide array binding signal intensity
B1	332

target: SpMyo1; experiment: as above
Method in brief: as §1

Binder	SPOT peptide array binding signal intensity
B1	8

target: SpNbp2; experiment: as above
Method in brief: as §1

Binder	SPOT peptide array binding signal intensity
B1	5

target: SpPex13; experiment: as above
Method in brief: as §1

Binder	SPOT peptide array binding signal intensity
B1	7

target: SpRvs167; experiment: as above
Method in brief: as §1

Binder	SPOT peptide array binding signal intensity
B1	≤ 0

target: SpSla1-D1-D2; experiment: as above
Method in brief: as §1

Binder	SPOT peptide array binding signal intensity
B1	5

target: SpSla1-D3; experiment: as above
Method in brief: as §1

Binder	SPOT peptide array binding signal intensity
B1	1
